A selection: hits, their analogues and other compounds. The true share with any hit is near 2.4%.
ANO1 activ: mouse TMEM16A channel activation, primary screen; Q8BHY3; HEK293 TMEM16A/YFP-H148Q/I152L, iodide quench fluorescence; active compounds read low; B-score at 10 µM; 340,000 tested, 0.3% active; AID 623877;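 active means fluorescence-ratio B-score plate-corrected deviation score at least 3 library SD below zero, with starting fluorescence score within 5 deviations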;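 further: channel opened by trigger with iodide after compound preincubation; score built on the fluorescence ratio of max minus min over baseline; more negative score means more quench and so TMEM16A activation or potentiation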
Target sequence (Q8BHY3 whole entry, looked up): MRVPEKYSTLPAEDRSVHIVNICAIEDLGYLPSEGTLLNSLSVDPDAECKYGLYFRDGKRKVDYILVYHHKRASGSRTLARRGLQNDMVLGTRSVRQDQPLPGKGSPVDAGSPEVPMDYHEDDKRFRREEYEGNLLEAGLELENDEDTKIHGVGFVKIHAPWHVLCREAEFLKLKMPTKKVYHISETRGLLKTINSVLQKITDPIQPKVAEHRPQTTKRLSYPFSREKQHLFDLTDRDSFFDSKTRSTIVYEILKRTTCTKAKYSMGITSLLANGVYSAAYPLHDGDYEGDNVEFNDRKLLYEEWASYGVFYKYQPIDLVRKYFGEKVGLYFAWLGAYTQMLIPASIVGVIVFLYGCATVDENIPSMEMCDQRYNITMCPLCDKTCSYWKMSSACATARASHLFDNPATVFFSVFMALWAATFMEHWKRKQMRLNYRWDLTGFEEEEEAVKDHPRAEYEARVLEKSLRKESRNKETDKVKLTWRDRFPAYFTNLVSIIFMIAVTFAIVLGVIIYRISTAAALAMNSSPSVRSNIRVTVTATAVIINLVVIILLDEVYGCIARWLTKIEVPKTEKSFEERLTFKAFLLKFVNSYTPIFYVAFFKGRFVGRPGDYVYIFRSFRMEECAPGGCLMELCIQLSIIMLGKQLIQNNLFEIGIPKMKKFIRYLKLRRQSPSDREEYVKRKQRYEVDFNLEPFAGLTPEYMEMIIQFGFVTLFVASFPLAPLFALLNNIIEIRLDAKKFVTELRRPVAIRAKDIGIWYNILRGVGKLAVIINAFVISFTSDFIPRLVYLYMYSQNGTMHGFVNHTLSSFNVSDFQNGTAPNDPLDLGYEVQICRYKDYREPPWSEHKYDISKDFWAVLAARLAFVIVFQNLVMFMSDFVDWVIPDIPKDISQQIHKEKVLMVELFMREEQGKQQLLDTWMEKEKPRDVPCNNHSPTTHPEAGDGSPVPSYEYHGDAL
NOD2 RIPK2 PPI: NOD2-RIPK2 protein interaction inhibition; O43353; CHO BLA complementation NOD2-RIPK2, CCF4 ratio; inhibition, % at 4.98 µM; 360,000 tested, 0.38% active; in the data active means inhibition above about 21%
m5-HT2A agonist: agonists of mouse serotonin 5-HT2A receptor (HTR2A); CHO-K1 mHTR2A beta-arrestin complementation, luminescence; percent of 30 µM serotonin response; 360,000 tested, 0.66% active; activation, % at 7.6 µM; AID 624169; P35363;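 active means activation above a run cutoff, the mean activation of all tested compounds plus 3 SD, cut at about 14% in these data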
TLR9-MyD88 block: blocks human TLR9 binding to MyD88; CHO BLA complementation TLR9-MyD88, CCF4 FRET ratio; inhibition, % at 4.98 µM; 340,000 tested, 0.21% active; AID 504734;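 active means inhibition above the mean over all tested compounds plus 3 SD, cut at about 21% in these data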
ANO1 block: inhibitors of mouse TMEM16A calcium-activated chloride channel. Q8BHY3. HEK293 TMEM16A/YFP iodide influx fluorescence, ionomycin. normalized B-score (activity score, 25-100; higher = stronger inhibition) at 10 µM. 310,000 tested, 1.2% active. AID 588511;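 active means ratio plate-corrected score three or more library SD toward inhibition, starting fluorescence score within five deviations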;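 further: score derived from kinetic fluorescence span divided by baseline fluorescence per well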
TLR4-MyD88 BLA: TLR4-MyD88 interaction inhibition in cells | O00206+Q99836 | HeLa CL3-4 TLR4/MyD88 BLA complementation, FRET ratio | inhibition, % at 8.4 µM | 200,000 tested, 0.18% active; in the data active means inhibition above about 25%
TMEM16A reconf: reconfirmed blocker of mouse TMEM16A calcium-activated chloride channel. shares compounds with ANO1 block. HEK293 TMEM16A/YFP-H148Q, iodide quench fluorescence; ionomycin added to raise cell calcium. inhibition, % at 10 µM. 2,300 tested, 39% active. AID 652189;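 active means mean duplicate percent inhibition, scaled so buffer wells are 0 and the reference blocker 100, over three buffer SD above buffer mean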
TMEM16A Ca cntr: alters calcium mobilization in TMEM16A HEK293 cells, counter-screen; shares compounds with ANO1 block; TMEM16A/YFP HEK293, Fluo4 calcium mobilization; calcium response (% of ionomycin), % at 10 µM; 2,300 tested, 2% active; AID 652231;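 active means duplicate-averaged calcium signal over 20% of the ionomycin maximum, relative to buffer baseline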;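 further: each well's signal is peak minus trough fluorescence divided by its pre-addition baseline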
Parental YFP cnt: parental YFP-HEK293 iodide quench counter-screen activity; shares compounds with ANO1 block; ionomycin; YFP ratio F(max-min)/F0 at 10 µM; 2,300 tested, under 10 active;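 active means yellow fluorescent protein signal ratio exceeding the buffer control mean by over 5 SD of those controls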;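 further: ratio is mean of duplicate wells from kinetic YFP trace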
ClC-1 rat inh: selectivity of TMEM16A inhibitors: inhibition of rat ClC-1 chloride channel. shares compounds with ANO1 block. CHO ClC-1-YFP, iodide influx fluorescence quench; iodide control reads 0, buffer control 100. ratio percent, % at 10 µM. 2,300 tested, under 10 active. AID 652236;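 active means duplicate-mean ratio percent above the mean of iodide-only control wells, which defines zero, plus 5 of their SD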;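 further: higher percent means stronger block of ClC-1 iodide influx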
Each line names hits and unclear results; the compound was inactive in the other large screens (follow-up assays come after a bar, where shown).

O=C(NCc1ccccc1Cl)c1ccc(S(=O)(=O)N2CCCC2)cc1	none (no result: ANO1 block, TLR4-MyD88 BLA)
O=C(NCc1cccs1)C1CC(c2ccccc2O)=NO1 (configuration not stated)	none
CSc1nnc(-c2ccccc2)c(=O)[nH]1	none (no result: ANO1 activ)
Cc1ccc(/C(=N/Nc2nc3ccccc3s2)C2=C(O)c3ccccc3C2=O)cc1	none
Cc1ccc(N2CCN(S(=O)(=O)c3ccc(Cl)s3)CC2C)cc1 (configuration not stated)	ANO1 block 25 (no result: TLR4-MyD88 BLA) | TMEM16A reconf inactive | TMEM16A Ca cntr inactive | Parental YFP cnt inactive | ClC-1 rat inh inactive
c1ccc2c(c1)[nH]c1c(N3CCC4(CC3)OCCO4)ncnc12	none
CCN(CC)S(=O)(=O)c1ccc(/C=C/C(=O)N(c2ccccn2)C2CCCCC2)cc1	none
CCc1c(C)c(C#N)c2[nH]c3ccccc3n2c1=S	ANO1 block 100 (no result: TLR4-MyD88 BLA) | TMEM16A reconf 34% | TMEM16A Ca cntr inactive | Parental YFP cnt inactive | ClC-1 rat inh inactive
COc1ccc(NS(=O)(=O)c2ccc(Br)cc2)cn1	none (no result: TLR4-MyD88 BLA)
Cc1cc(Cl)c(S(=O)(=O)NC(C(=O)O)c2ccccc2)cc1OCC(N)=O (configuration not stated)	none
CCOc1cc(/C=N/NC(=O)c2ccncc2)ccc1OC(=O)c1ccc([N+](=O)[O-])cc1	none
CN(C)c1ncc(S(=O)(=O)c2ccccc2)c(-c2ccccc2Cl)n1	ANO1 block 100 | TMEM16A reconf inactive | TMEM16A Ca cntr inactive | Parental YFP cnt inactive | ClC-1 rat inh inactive
COC(=O)CCCCCN1C(=O)NC(C2CC2)C(C(=O)OCc2ccccc2)=C1C (configuration not stated)	ANO1 block 25 (no result: TLR4-MyD88 BLA) | TMEM16A reconf inactive | TMEM16A Ca cntr inactive | Parental YFP cnt inactive | ClC-1 rat inh inactive
O=C1c2ccccc2C(Nc2ccccc2)N1c1cccnc1 (configuration not stated)	none
Nc1cc(S(=O)(=O)N2CCCCC2)ccc1Oc1ccc(Cl)cc1	ANO1 block 100 | TMEM16A reconf inactive | TMEM16A Ca cntr inactive | Parental YFP cnt inactive | ClC-1 rat inh inactive
OCCN(Cc1ccccc1)Cc1ccccc1Cl	none
COc1cc(-c2cnc3c(NC=O)cc(-c4ccc(S(C)(=O)=O)cc4)cn23)cc(OC)c1OC	none (no result: ANO1 activ, TLR9-MyD88 block, ANO1 block, TLR4-MyD88 BLA)
CC(C)(C)OC(=O)NNC(=O)NC12CC3CC(CC(C3)C1)C2	none
O=C(c1ccc(Cl)cc1)C1CCCN(Cc2cnn(-c3ccccc3)c2)C1 (configuration not stated)	ANO1 block 100 | TMEM16A reconf 33% | TMEM16A Ca cntr inactive | Parental YFP cnt inactive | ClC-1 rat inh inactive
COc1ccc(CCNc2nc(-c3ccc(O)cc3)cs2)cc1OC	ANO1 block 100 (no result: TLR4-MyD88 BLA) | TMEM16A reconf 30% | TMEM16A Ca cntr inactive | Parental YFP cnt inactive | ClC-1 rat inh inactive
Cc1ccc2[nH]c3c(N4CCN(Cc5ccccc5)CC4)ncnc3c2c1	ANO1 block 100 | TMEM16A reconf 38% | TMEM16A Ca cntr inactive | Parental YFP cnt inactive | ClC-1 rat inh inactive
COc1ccc(NS(=O)(=O)c2ccc3oc4ccccc4c3c2)cn1	ANO1 block 25 | TMEM16A reconf inactive | TMEM16A Ca cntr inactive | Parental YFP cnt inactive | ClC-1 rat inh inactive
OC1(c2ccc(OC(F)F)cc2)CSC(=Nc2cccnc2)N1C1CC1 (configuration not stated)	ANO1 block 100 | TMEM16A reconf 20% | TMEM16A Ca cntr inactive | Parental YFP cnt inactive | ClC-1 rat inh inactive
O=S(=O)(Cc1ccccc1)N1CCN(c2ccccc2)CC1	none
COc1ccc(C)cc1NC(=O)NCCC1=CCCCC1	ANO1 block 100 | TMEM16A reconf inactive | TMEM16A Ca cntr inactive | Parental YFP cnt inactive | ClC-1 rat inh inactive
CCOC(=O)c1cnc2ccc(C(=O)OC)cc2c1Nc1ccc2c(c1)OCCO2	none
CCCCc1ccc(N/C(N)=N/c2nc(C)cc(C)n2)cc1	ANO1 activ -5.6, ANO1 block 100 (no result: TLR9-MyD88 block, TLR4-MyD88 BLA) | TMEM16A reconf 62% | TMEM16A Ca cntr 43% | Parental YFP cnt inactive | ClC-1 rat inh inactive
Fc1ccc2nc(Nc3nc4c(F)cccc4s3)sc2c1	ANO1 block 25 | TMEM16A reconf 25% | TMEM16A Ca cntr inactive | Parental YFP cnt inactive | ClC-1 rat inh inactive
Cc1ccc2nc(SCc3nc4c(cnn4-c4ccccc4)c(=O)[nH]3)[nH]c2c1	ANO1 block 25 | TMEM16A reconf inactive | TMEM16A Ca cntr inactive | Parental YFP cnt inactive | ClC-1 rat inh inactive
CCn1nc(NC(=O)c2ccncc2)c2cc3cccc(C)c3nc21	none
COc1cc(C(=O)OCC(=O)N2CCC(Cc3ccccc3)CC2)cc(OC)c1OC	none (no result: TLR4-MyD88 BLA)
COc1ccc(C(=O)N/N=C\c2coc3ccc(C)cc3c2=O)cc1	none (no result: TLR4-MyD88 BLA)
Cc1nn(CC(=O)Nc2ccc3c(c2)nc(CN2CCCC2)n3C)c(=O)c2ccccc12	none
COc1ccc(CN(C(=O)c2snc(C(N)=O)c2N)C(C(=O)NC2CCCC2)c2ccc(OC)c(OC)c2)cc1 (configuration not stated)	none (no result: TLR4-MyD88 BLA)
O=C(COc1ccc(F)cc1)c1ccc2c(c1)CCCC2	ANO1 block 100 | TMEM16A reconf inactive | TMEM16A Ca cntr inactive | Parental YFP cnt inactive | ClC-1 rat inh inactive
CC1CN(S(=O)(=O)c2ccc(Cl)c(S(=O)(=O)N3CC(C)OC(C)C3)c2)CC(C)O1 (configuration not stated)	ANO1 block 100 | TMEM16A reconf inactive | TMEM16A Ca cntr inactive | Parental YFP cnt inactive | ClC-1 rat inh inactive
O=C(Nc1nnc(C(F)(F)F)s1)c1ccc(Br)s1	ANO1 block 100 | TMEM16A reconf 26.5% | TMEM16A Ca cntr inactive | Parental YFP cnt inactive | ClC-1 rat inh inactive
NS(=O)(=O)c1ccc2c(c1)C1C=CCC1C(C1CC=CCC1)N2 (configuration not stated)	ANO1 block 100 | TMEM16A reconf inactive | TMEM16A Ca cntr inactive | Parental YFP cnt inactive | ClC-1 rat inh inactive
CCC(=O)Oc1ccc(C/C(=N\O)c2ccc(O)cc2O)o1	ANO1 block 25 | TMEM16A reconf 24% | TMEM16A Ca cntr inactive | Parental YFP cnt inactive | ClC-1 rat inh inactive
COc1cc(Cl)c(C)cc1NC(=O)CN(C)Cc1cccc(OC)c1OC	ANO1 block 25 | TMEM16A reconf 20% | TMEM16A Ca cntr inactive | Parental YFP cnt inactive | ClC-1 rat inh inactive
C/C(=C\C(=O)c1ccccc1)NCc1ccc(F)cc1	none
Cc1cc(C2(c3ccc(O)c(C)c3)C(=O)Nc3ccccc32)ccc1O	ANO1 block 100 | TMEM16A reconf inactive | TMEM16A Ca cntr inactive | Parental YFP cnt inactive | ClC-1 rat inh inactive

Assay outcomes from PubChem BioAssay.
